Screens: PubChem BioAssay, National Center for Advancing Translational Sciences (NCATS)
GLS inh: glutaminase GLS (human) inhibition | 410,000 tested, 0.21% active | GLS enzymatic activity, qHTS titration | O94925 | Potency, µM (top dose mostly 45.5 µM), for the others: at the highest dose activity change, negative = inhibition, most hits filed as inhibitors | AID 624170; note: % is set by controls: 0 for no effect and ±100 for the full control effect
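Coupled fluorescence readout: glutamate oxidase/HRP/Amplex Red detect glutamate formed by hKGA from L-glutamine (1 mM solution added). Buffer 45 mM KH2PO4 pH 8.2, 0.02% Tween-20; reads at t0 and 30 min RT.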
G9a block: inhibitors of human histone lysine methyltransferase G9a; 350,000 tested, 8.8% active; G9a H3K9 monomethylation, AlphaScreen, 2 h; AID 504332; Potency, µM (top dose mostly 102 µM), for inactives: at the top dose activity, negative = inhibition, hits mostly inhibitors; note: % is set by controls: 0 for no effect and ±100 for the full control effect; nearly all actives have a fitted effect of over 75% in size
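Quantitative HTS format: methyltransferase activity on a biotin-tagged H3K9 peptide is measured by AlphaScreen, using a rabbit anti-monomethyl-H3K9 antibody with streptavidin donor and anti-IgG acceptor beads. Final levels are 20 nM enzyme, 500 nM peptide, 20 uM SAM; 2 h RT.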
JMJD2A Tudor inh: blocks the human JMJD2A Tudor domain; Potency, µM (series often up to 114 µM), for the others: top-dose activity change, negative = inhibition, usual class: inhibitors; AlphaScreen JMJD2A-Tudor / H3K4me3 peptide binding; 390,000 tested, 4.4% active; AID 504339; O75164; note: % is set by controls: 0 for no effect and ±100 for the full control effect; nearly all actives have a fitted effect of over 50% in size
HP1b binding inh: inhibitors of HP1-beta chromodomain binding to methylated histone tails. P83916. AlphaScreen HP1-beta / biotin-H3K9me3 peptide binding. Potency, µM (titrated, usually from 114 µM), inactives show at the highest dose activity change, negative = inhibition, actives largely listed as inhibitors. 390,000 tested, 0.56% active; note: nearly all actives have a fitted effect of over 70% in size
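Compound inhibition of the preformed complex between 50 nM HP1-beta and 50 nM biotinylated H3K9me3 peptide was read by AlphaScreen. Buffer was PBS pH 7.4 with 0.01% Tween-20. Incubations ran 30 min at room temperature, with 10 ug/mL donor/acceptor beads.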
BAZ2B block: inhibitors of human BAZ2B bromodomain | AlphaScreen BAZ2B-H3K14Ac peptide displacement | Potency, µM (highest dose often 114 µM), for inactives: at the top dose activity change, negative = inhibition, usual class: inhibitors | 360,000 tested, 4.4% active; note: % is set by controls: 0 for no effect and ±100 for the full control effect; nearly all actives have a fitted effect of over 60% in size
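BAZ2B 50 nM plus b-H3(5-23)K14Ac 50 nM, PBS pH 7.4/0.01% Tween-20, 30 min RT; compound added (max 110 uM), 30 min RT; streptavidin donor/Ni-chelate acceptor beads 10 ug/mL final, 20 min dark; AlphaScreen read.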
Starred values were filed as active, the others as inactive; ? = inconclusive; . = no result shown; ! = not active in a repeat; [ ] = dose if it differs, or a comment. In the library only some 10% were active in any assay of this set; here they are far more common. Calls come from the whole dose curve; as a rule, active = well fitted curve in the direction sought with a large enough effect; inconclusive = small, poorly fitted or top-dose-only effect, or another doubt; inactive = no such curve, though single readings can be large; an effect the other way counts as inactive or inconclusive. Potency is the fitted concentration of half-maximal effect.

SMILES | GLS inh | G9a block | JMJD2A Tudor inh | HP1b binding inh | BAZ2B block
N#CC(C#N)=c1ccc2c(c1)NC1(CCCCC1)N=2 | 14.1% | 11.2µM* | 22.4µM* | 31.6µM* | 12.6µM*
CCN(CC)c1ccc2c(c1)CCCN2 | . | 1.78µM* | . | . | 44.7µM*
CCCc1cc(=O)oc2cc(C)cc(OC(C)C(=O)NCCCN3CCOCC3)c12 (centres undefined) | 5.3% | -0.8%[59 µM] | -13.1% | 29.1% | -31.2%
COc1cc(O)c2c(c1)OC(c1ccc(O)cc1)CC2=O (centres undefined) | 10.7% | -7.1%[59 µM] | -23.1% | 74.0% | -10.0%
CC(=O)c1ccccc1Oc1ncnc(N)c1[N+](=O)[O-] | -2.4% | -9.6%[0.501 µM] | -11.4% | 36.9% | 1.9%
CC(=O)C1=C(O)C(=O)N(CCc2ccccc2)C1c1ccccc1[N+](=O)[O-] (centres undefined) | -11.2% | 1.0%[59 µM] | 7.0% | -5.8% | 3.6%
O=C(NC(=S)NNC(=O)c1ccccc1[N+](=O)[O-])c1ccc(Br)cc1 | 7.8% | 8.91µM* | -25.5% | -15.3% | 6.9%
CC(=O)c1ccc(N2CCN(c3ccc4cc(S(=O)(=O)N5CCC(C)CC5)ccc4n3)CC2)cc1 | -19.6% | 17.8µM* | ? | 40.2% | ?
CCN(c1ccccc1)S(=O)(=O)c1cc(C(=O)O)ccc1C | 5.9% | 1.4%[0.501 µM] | -23.5% | 8.4% | 50.1µM*
COc1ccc2c(c1)c(=O)oc1c(C)c(OCc3cc(C(=O)O)oc3C)ccc12 | ? | ? | 28.2µM* | ? | ?
CCSc1ncc(Cl)c(C(=O)Nc2nnc(CC)s2)n1 | -1.4% | ? | -20.1% | 42.1% | -9.4%
COc1ccc(S(=O)(=O)N2CCCOC2CNC(=O)C(=O)NCCCn2ccnc2)cc1 (centres undefined) | -0.1% | 6.3% | -12.5% | 20.5% | 79.4µM*
COc1cc2ccc(=O)oc2cc1O | 25.2% | -44.6%[12.7 µM] | -8.8% | 68.2% | 2.4%
O=C(O)/C=C/c1ccc(OCc2cccc(F)c2)cc1 | -12.2% | -28.6% | 14.1µM* | -1.7% | -13.2%
Cc1ccc(OCC(=O)N(Cc2ccco2)Cc2ccco2)cc1 | 2.0% | -31.9%[59 µM] | -34.3% | -6.6% | -29.6%
N[C@@H](C(=O)N[C@@H]1C(=O)N2C(C(=O)O)=C(Cl)CS[C@H]12)c1ccccc1 | 11.2µM*! | 50.1µM* | 25.1µM* | 18.3% | 31.6µM*
COCCn1c(C)cc(/C=C(\C#N)C(=O)OCC(=O)Nc2ccc(S(N)(=O)=O)cc2)c1C | -2.3% | 39.8µM* | -3.7% | 26.9% | 1.9%
CCOC(=O)c1oc2nc(C)c3c(c2c1N)CC(C)(C)OC3 | ? | ? | 15.8µM* | ? | -26.3%
CCC(=O)c1ccc(OCC(=O)N2CCCC2)c(OC)c1 | -0.2% | . | 15.1% | 34.0% | 50.1µM*
CN1CCN(c2ccc(S(=O)(=O)N3CCCCC3)cc2NC(=O)/C=C/c2ccc(OC(F)F)cc2)CC1 | -1.4% | 44.7µM* | -34.5% | -25.1% | -37.6%
Cc1nc(C(Cl)(Cl)Cl)nc2[nH]ccc(=O)c12 | ? | -8.2% | 11.2µM* | -9.9% | -29.6%
CCC(C)NCCOc1ccc(C(C)(C)c2ccccc2)cc1 (centres undefined) | -12.9% | 7.94µM* | 2.82µM* | ? | ?
COc1ccc(-c2cc(C(=O)NCc3ccco3)c3ccccc3n2)cc1OC | -2.5% | . | 0.0% | 29.0% | .
CCCC[C@H]1COCCS(=O)(=O)N1Cc1ccccc1F | -1.5% | 0.9% | -4.1% | 49.7% | 11.4%
COc1ccc(OCC(N)=O)cc1 | -4.1% | 17.0% | -17.6% | 20.1% | 4.5%
SMILES | GLS inh | G9a block | JMJD2A Tudor inh | HP1b binding inh | BAZ2B block
Cc1nn(-c2ccccc2)c(N)c1Sc1cccc([N+](=O)[O-])c1 | 17.0% | ? | 56.2µM* | -21.3% | ?
CCN(CC)CCN(C(=O)CCOc1ccccc1)c1nc2c(F)cc(F)cc2s1 | 1.4% | ? | -9.0% | 34.4% | .
COc1ccc(-n2c(SCC(=O)NCC3CCCO3)nc3c(c2=O)SCC3)cc1OC (centres undefined) | -8.0% | . | 12.8% | 32.2% | 3.3%
COc1cc2nc(=S)n3[nH]c(COc4ccccc4C)nc3c2cc1OC | -14.5% | -5.5%[59 µM] | -37.2% | 21.3% | 6.3%
Cc1c(C(=O)NC(=S)Nc2cccnc2)cccc1[N+](=O)[O-] | 0.2% | . | -8.9% | 18.0% | ?
CC1=NNC(=O)C1CCC(=O)N/N=C/C(Br)=C/c1ccccc1 (centres undefined) | 21.4% | 50.1µM* | -9.0% | 29.3% | 4.6%
COc1ccccc1N=Cc1nc(-c2ccccc2)oc1OC(C)=O | -3.8% | ? | -8.6% | 60.2% | -3.3%
Cn1c(-c2ccc(Br)o2)nc2ccccc21 | 6.7% | -9.7%[59 µM] | -14.9% | 19.7% | -34.2%
Cn1c(N)c(C(=O)CSc2nnc(-c3cccs3)n2C2CC2)c(=O)[nH]c1=O | -7.8% | 50.1µM* | -11.0% | 18.7% | 4.1%
CCCCN1C(=N)N([C@@H](CCC)CN2CCC[C@H]2CN2C(N)=NC[C@@H]2Cc2ccccc2)C[C@H]1[C@H](C)CC | 8.4% | . | ? | 16.6% | .
CC1CC2=C(NC(=S)NC2c2ccccc2F)/C(=C/c2ccccc2F)C1 (centres undefined) | -3.7% | 17.8µM* | ? | -8.3% | ?
O=C(Nc1nc2ccccc2c(=O)s1)c1ccc(F)cc1Cl | 0.8% | 70.8µM* | -13.4% | 16.7% | 6.2%
CCCCCCCC#Cc1ccccc1/C=N/S(=O)c1ccc(C)cc1 (centres undefined) | ? | 0.794µM* | 8.91µM* | 171.0% | 24.6%
CCOC(=O)c1ccc(N2CCN(c3ccccc3F)CC2)c(NC(=O)Nc2cccc(OC)c2)c1 | 3.0% | -47.8%[59 µM] | -34.9% | -4.1% | -24.6%
CCOC(=O)c1c(NC(=O)Nc2ccc(C)cc2)sc2c1CCN(C)C2 | 0.0% | 13.2% | -2.5% | 2.8% | -3.4%
CC1CN(C(=O)COC(=O)c2cnc(Cl)c(Cl)c2)CC(C)O1 (centres undefined) | 1.1% | . | ? | 10.8% | .
CC1(C(=O)NS(=O)(=O)c2ccc3ccccc3c2)CCN1C(=O)CC1CCCCC1 (centres undefined) | 15.0% | . | . | . | .
CCOC(=O)CCC(NC(=O)CCCCC(=O)NC(CCC(=O)OCC)C(=O)OCC)C(=O)OCC (centres undefined) | 3.9% | 1.6%[59 µM] | -1.5% | 13.7% | -0.8%
Nn1c(Cc2cccc3ccccc23)nnc1SCn1nnc2ccccc2c1=O | -4.2% | 4.47µM* | -13.7% | 32.4% | -5.2%
CC(=O)OC1COC(N2CCc3ccccc32)C(OC(C)=O)C1OC(C)=O (centres undefined) | 17.0% | 5.4%[59 µM] | ? | -7.0% | ?
COc1ccc(NC(=S)Nc2ccc3snnc3c2)cc1 | ? | ? | ? | ? | -30.7%
COc1ccccc1N1CCN(C(=O)c2ccoc2C)CC1 | 23.0% | -29.1%[12.7 µM] | -15.9% | 9.1% | -32.7%
COc1ccc(Cc2noc(CN3CCCN(C4Cc5ccccc5C4)CC3)n2)cc1OC | 0.0% | 39.8µM* | -16.8% | 33.2% | ?
O=C1CCCc2c1[nH]c1ccc(Cl)cc21 | -20.2% | 21.5%[59 µM] | 0.0% | 31.8% | -2.5%
Cc1ccc(-c2nc(SCC(=O)c3c(N)n(C)c(=O)n(C)c3=O)n[nH]2)cc1 | 1.5% | 18.1%[12.7 µM] | -5.4% | 13.6% | -0.1%
Cc1ccc(C(=O)CSC2=C(C#N)C(c3ccco3)CC(=O)N2)c(C)c1 (centres undefined) | 1.6% | ? | 50.1µM* | -39.7% | .
COc1cccc(C(=O)Nc2nc3nc(C)c(C)c(=O)n3[nH]2)c1 | -10.6% | ? | 89.1µM* | 18.7% | ?
CCCn1c(-c2ccc(S(=O)(=O)N3CCOCC3)cc2)csc1=Nc1ccc(OCC)cc1 | -0.1% | 12.6µM* | ? | ? | ?
